Experimental data reported in PubChem BioAssay AID1851 (National Center for Advancing Translational Sciences (NCATS), 2009).
The whole screen tested about 16,000 compounds, of which about 5,800 (36%) were called active. Not shown: some 23% with an inconclusive outcome. The call rests on the fitted dose curve; in most records, active means well fitted curve in the direction sought with a large enough effect; inconclusive means small, poorly fitted or top-dose-only effect, or effect the other way; inactive means no such curve, though single readings can be large or run the other way. Some of the results follow.

target: Cytochrome P450 2C19 (Homo sapiens) (UniProt P33261); assay: Cytochrome panel assay with activity outcomes; settings: recombinant CYP, pro-luciferin dealkylation, luminescence, p450-cyp2c19; series mostly up to 57.1 µM; activity, negative = inhibition: at the top concentration
Sequence (P33261 whole entry, looked up): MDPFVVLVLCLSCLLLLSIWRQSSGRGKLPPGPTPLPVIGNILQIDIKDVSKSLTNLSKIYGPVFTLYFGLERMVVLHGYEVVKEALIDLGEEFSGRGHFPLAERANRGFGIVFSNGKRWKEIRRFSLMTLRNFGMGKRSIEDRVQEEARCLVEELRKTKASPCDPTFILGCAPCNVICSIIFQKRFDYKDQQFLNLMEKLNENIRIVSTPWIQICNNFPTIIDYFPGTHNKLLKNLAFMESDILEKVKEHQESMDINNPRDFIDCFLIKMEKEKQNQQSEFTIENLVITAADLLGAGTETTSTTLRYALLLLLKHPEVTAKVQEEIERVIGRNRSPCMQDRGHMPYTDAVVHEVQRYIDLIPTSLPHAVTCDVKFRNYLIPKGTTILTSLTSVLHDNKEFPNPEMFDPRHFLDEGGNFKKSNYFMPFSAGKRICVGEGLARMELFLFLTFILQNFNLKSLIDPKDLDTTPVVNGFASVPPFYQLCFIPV
On the % scale 0 is the no-effect control and ±100 the full control effect.

| SMILES | AC50 | activity, negative = inhibition |
| --- | --- | --- |
| O=S(=O)(c1ccccc1)N1CCC2(CC1)CN(Cc1ccccc1)C2 | – | -18.1% (inactive) |
| CN(C)c1ccnc(-c2ccccc2C(F)(F)F)n1 | inactive | – |
| Cc1ccc(-c2csc3ncnc(NCCN4CCOCC4)c23)cc1 | 11.2 µM (active) | – |
| COc1cccc(C2=NOC(C(=O)NCc3ccccc3)C2)c1 (stereo unspecified) | 3.98 µM (active) | – |
| C[C@@H](C(=O)NCc1ccc(S(C)(=O)=O)cc1)[C@@H]1C[C@@]1(C)[C@@H](NC(=O)OCc1ccccc1)c1ccccc1 | 1.26 µM (active) | – |
| CCC(=O)Nc1cccc(C(=O)/C=C/c2ccccc2)c1 | 5.62 µM (active) | – |
| COc1cccc(-c2nccc(NCc3cccc(C)c3)n2)c1 | 6.31 µM (active) | – |
| CN(C)CCOC(=O)[C@@H](c1ccccc1)C1(O)CCCC1 | – | -33.7% [at 25.6 µM] (inactive) |
| COC(=O)C/C=C\[C@@H](C)[C@@H](/C=N\O[C@@H](C)CN1CCCc2nc(C)c(C)cc21)NS(=O)(=O)c1ccc(C)cc1 | – | -27.4% [at 11.4 µM] (inactive) |
| COc1ccc2[nH]c3c(c2c1)CN(C)CC3 | – | -22.7% (inactive) |
| COc1ccc2c(c1)Cc1sc(NC(=O)c3ccco3)nc1-2 | 14.1 µM (active) | – |
| COc1ccc(C(=O)O/N=C/c2ccc(S(=O)c3ccc(Cl)cc3)nc2)cc1 (stereo unspecified) | 14.1 µM (active) | – |
| O=C1c2ccccc2S(=O)(=O)N1CCCCN1CCN(c2ncccn2)CC1 | 0.631 µM (active) | – |
| COCCCNC(=O)C(=O)N/N=C/c1ccc(OCC(=O)Nc2cccc(Cl)c2C)c(OC)c1 | 31.6 µM (active) | – |
| N#Cc1cccc(-c2nc(NCc3cccnc3)c3ccccc3n2)c1 | – | -27.2% (inactive) |
| CCCCNC(=S)NNC(=O)c1csc2c1CCC(C)C2 (stereo unspecified) | 3.98 µM (active) | – |
| O=S(=O)(Nc1ccc(Cc2ccncc2)cc1)c1cccs1 | 0.0224 µM (active) | – |
| COc1cccc(Cn2c(=O)c(-c3ccccc3)nc3cnc(N4CCN(C)CC4)nc32)c1 | – | -13.9% (inactive) |
| Oc1ccc(-c2[nH]ncc2-c2ccc(Cl)cc2)c(O)c1 | 0.251 µM (active) | – |
| Cc1cc(C)cc(C(=O)N(C)[C@H](Cc2ccc(-c3ccccc3)cc2)C(=O)N[C@@H](Cc2c[nH]c3ccccc23)C(=O)O)c1 | 10 µM (active) | – |
| CN(C)c1nc(N)c(C(=O)N=C(N)N)nc1Cl | – | -3.58% (inactive) |
| COC(=O)c1cc(NS(=O)(=O)c2ccc(N3CCCCCC3)c([N+](=O)[O-])c2)cc(C(=O)OC)c1 | 5.62 µM (active) | – |
| COc1ccc(/C(C)=N/NC(=O)c2ccc(CSc3cccc4cccnc34)cc2)cc1OC | 2.51 µM (active) | – |
| O=C(O)[C@@H]1[C@@H]2C[C@@H]3[C@@H](OC(=O)[C@@H]31)[C@H]2Br | – | -11.8% [at 11.4 µM] (inactive) |
| COc1ccc(NC(=O)c2ccc(COc3ccccc3)o2)cc1 | 5.62 µM (active) | – |
| Fc1ccc(-c2csc(N3CCC(c4ccccc4)C3)n2)cc1 (stereo unspecified) | 11.2 µM (active) | – |

| SMILES | AC50 | activity, negative = inhibition |
| --- | --- | --- |
| COc1cccc(-c2nc(NCc3ccccc3OC)c3ccccc3n2)c1 | 7.94 µM (active) | – |
| CO/N=C\[C@@H](NS(=O)(=O)c1ccc(C)cc1)[C@H](C)/C=C\CC(=O)OC | 3.16 µM (active) | – |
| O=C(/C=C\c1ccc2c(c1)OCO2)c1ccc(F)cc1 | 1 µM (active) | – |
| O=C(Nc1ccc(S(=O)(=O)N2CCCC2)cc1)c1ccc(CN2CCOCC2)cc1 | inactive | – |
| CC(C)NC(=O)N1CC2(CCN(C(=O)c3cc(C(F)(F)F)cc(C(F)(F)F)c3)CC2)C1 | – | -25.6% (inactive) |
| O=S1(=O)C=C(N2CCOCC2)c2ccccc21 | – | -30.9% (inactive) |
| COCCn1c(=O)c(-c2cn(C)c3ccccc23)nc2cnc(OCc3ccccc3)nc21 | – | -1.54% (inactive) |
| CC(=O)NCCNc1cc(-c2ccccc2C(F)(F)F)ncn1 | – | 26.9% (inactive) |
| O=C(O)C[C@H](Cc1ccccc1)C(=O)O | – | -9.67% [at 11.4 µM] (inactive) |
| CCC(C)(C)n1nnnc1C(c1ccc(C)cc1)N1CCC(C)CC1 (stereo unspecified) | 14.1 µM (active) | – |
| NC(=O)Cn1c(=O)n(Cc2ccco2)c(=O)c2c3c(sc21)CCCCC3 | 2.82 µM (active) | – |
| Cc1ccc(OCC(=O)NC2=NCCS2)cc1 | 17.8 µM (active) | – |
| CSc1ncnc2c1ncn2[C@@H]1O[C@@H](CO)[C@H](O)O[C@@H]1O | – | 41% [at 11.4 µM] (inactive) |
| O=C1CCCCC(=O)c2ccccc2N1 | – | -6.61% (inactive) |
| COc1ccc(NC(=O)CCSc2cc(C)c3ccccc3n2)cc1 | 7.94 µM (active) | – |
| COC(=O)Nc1nc2ccc(C(=O)c3ccccc3)cc2[nH]1 | – | -36.1% [at 25.6 µM] (inactive) |
| COc1ccc(N2C(N)=NC(N)=NC2(C)C)cc1 | – | -8.58% (inactive) |
| COc1ccc(Cc2c(N)nc(N)nc2N)cc1 | – | 5.91% (inactive) |
| S=C(Nc1ccc2cn[nH]c2c1)Nc1ccc2cn[nH]c2c1 | 1 µM (active) | – |
| COc1ccc(C(=O)c2cnc3ccccc3c2-c2ccccc2)cc1 | 5.01 µM (active) | – |
| CC[C@@H]1OC(=O)[C@H](C)[C@H](O[C@@H]2C[C@](C)(OC)[C@H](O)[C@H](C)O2)[C@H](C)[C@H](O[C@@H]2O[C@@H](C)C[C@@H](N(C)C)[C@@H]2O)[C@](C)(O)C[C@H](C)[C@@H]2N[C@H](COCCOC)O[C@H]([C@@H]2C)[C@]1(C)O | – | 17.8% [at 25.6 µM] (inactive) |
| CC(C)C(=O)NCCc1nc2ccccc2n1CCCOc1ccc(Cl)cc1 | 2 µM (active) | – |
| Cc1cc(Cl)nc(NC(=O)CSc2ccc(Cl)cc2)n1 | – | 34.4% [at 11.4 µM] (inactive) |
| Cc1cc2c(s1)CCCCC(=O)N2 | 22.4 µM (active) | – |
| CCCn1nnnc1-c1cccc(Cl)c1 | 5.01 µM (active) | – |
| CNC(=S)NNC(=O)COc1ccccc1C | – | -29% (inactive) |

| SMILES | AC50 | activity, negative = inhibition |
| --- | --- | --- |
| CCN1C(=O)/C(=C2\SC(N3CCCCC3)=NC2=O)c2ccccc21 | 14.1 µM (active) | – |
| COc1ccc(C(C(=O)NC2CCCCC2)N(C(=O)c2sc(C)nc2C)c2ccc(OC)cc2)cc1 (stereo unspecified) | 14.1 µM (active) | – |
| Cc1ccccc1-c1cc(NCc2ccccc2)ncn1 | 3.16 µM (active) | – |
| CCCCn1nnnc1SCC(=O)N1CCCC1 | 25.1 µM (active) | – |
| Cc1cccc(CCNc2nc3ccccc3n3nnnc23)c1 | 1.58 µM (active) | – |
| CN(C)Cc1c[nH]c2nc[nH]c(=O)c12 | – | 42.6% [at 11.4 µM] (inactive) |
| COc1cccc(Cn2c(=O)cnc3cnc(N4CCN(C)CC4)nc32)c1 | – | -43.5% (inactive) |
| Cc1ccc(-c2nnc(-c3ccc(NC(=O)c4cccs4)cc3)o2)cc1 | 6.31 µM (active) | – |
| CC1=CC(C)(C)N(C)C(=O)N1c1ccc(Cl)cc1 | 15.8 µM (active) | – |
| Cc1oc(-c2ccccc2F)nc1CS(=O)(=O)CC(=O)NCCCN(C)C1CCCCC1 | – | -9.67% (inactive) |
| Cc1ccc(C(=O)N/N=C\c2cccn2C)cn1 | – | 18.1% (inactive) |
| CC(=O)NCCNc1ccnc(-c2ccccc2C)n1 | – | -6.01% (inactive) |
| O=C(Nc1cccc2ncccc12)c1cccc(F)c1 | – | -10.5% (inactive) |
| CC(C)CC(C(=O)NCC1CCCO1)N(C(=O)Cn1nnc(-c2ccc(F)cc2)n1)c1cccc(C(F)(F)F)c1 (stereo unspecified) | 3.55 µM (active) | – |
| COc1ccc(-n2c(=O)c(C)nc3cnc(Nc4ccccc4)nc32)cc1 | – | -35.7% (inactive) |
| COCC(=O)N/N=C/c1ccc(Sc2nc3ccccc3s2)o1 | 14.1 µM (active) | – |
| O=C(O)c1cccc(C(=O)O)c1S(=O)Cc1ccccc1 (stereo unspecified) | – | 41.5% [at 11.4 µM] (inactive) |
| O=C(O)c1ccc(C(=O)O)c(C(=O)O)c1.[NH-][C@@H]1CCCC[C@@H]1[NH-].[Pt] | – | -17.9% [at 11.4 µM] (inactive) |
| C/C(CCN1CCc2nc(-c3ccccc3)c(-c3ccccc3)cc2C1)=N\O[C@@H](C)CN1CCCCc2nc(C)c(C)cc21 | – | -15.5% [at 11.4 µM] (inactive) |
| COC(=O)C/C=C\[C@@H](C)[C@@H](/C=N\O[C@@H](C)c1cc(-c2c(C)cc(C)cc2C)no1)NS(=O)(=O)c1ccc(C)cc1 | 3.16 µM (active) | – |
| C[C@@H]1/C=C\CC(=O)OC[C@H]2O[C@@H](C=C[C@@H]2O)[C@H](C)/C=C\CC(=O)OC1 | – | -20.4% [at 11.4 µM] (inactive) |
| O=C(Nc1cc(C(F)(F)F)ccc1N1CCCCC1)c1ccc(Br)o1 | 11.2 µM (active) | – |
| O[C@@H](c1cc(C(F)(F)F)nc2c(Cl)cc(Cl)cc12)[C@@H]1CCCCN1 | – | -14.3% [at 11.4 µM] (inactive) |
| COc1cccc(Cn2c(=O)c(CCc3ccccc3)nc3cnc(N4CCN(C)CC4)nc32)c1 | 7.94 µM (active) | – |
| O=C(CCN1C(=O)c2ccccc2C1=O)NC(=S)Nc1cccc(Cl)c1 | 4.47 µM (active) | – |
| CN(C)[C@H]1C(=O)C(C(=O)NCN2CCCC2)=C(O)[C@]2(O)C(=O)C3=C(O)c4c(O)cccc4[C@](C)(O)[C@H]3C[C@H]12 | – | -26.1% [at 11.4 µM] (inactive) |

| SMILES | AC50 | activity, negative = inhibition |
| --- | --- | --- |
| CC(C)(C)NC(=O)CSC(=Nc1ccc(F)cc1)NC#N | 2.82 µM (active) | – |
| Cc1ccnc2nc(C(=O)OCC(=O)Nc3ccc4c(c3)OC(F)(F)O4)nn12 | – | -13.2% (inactive) |
| Cc1cc(C)c(C#N)c(SCS(=O)c2ccc(C(C)(C)C)cc2)n1 (stereo unspecified) | 3.16 µM (active) | – |
| COC(=O)N/N=C\C=C\c1ccc2c(c1)OCO2 | – | -7.72% (inactive) |
| COc1ccc(C2C(C#N)=C(N)N(Nc3ccccc3)C3=C2C(=O)CC(C)(C)C3)cc1C (stereo unspecified) | 2.24 µM (active) | – |
| CC[C@]1(O)C[C@@H]2CN(CCc3c([nH]c4ccccc34)[C@](C(=O)OC)(c3cc4c(cc3OC)N(C=O)[C@H]3[C@@](O)(C(=O)OC)[C@H](C(=O)OC)[C@@]5(CC)C=CCN6CC[C@]43[C@H]65)C2)C1 | – | -33.8% (inactive) |
| C=CCc1cc(C=O)cc(OC)c1OCc1ccc(Cl)cc1 | 0.794 µM (active) | – |
| COc1cc2c3cc1Oc1c(OC)c(OC)cc4c1[C@@H](Cc1ccc(O)c(c1)Oc1ccc(cc1)C[C@@H]3N(C)CC2)CN(C)C4 | – | -44.9% [at 11.4 µM] (inactive) |
| CC1CCN(CCc2nc3cc(NC(=O)NC4CCCCC4)ccc3n2C)CC1 | – | -5.62% (inactive) |
| COc1ccc2[nH]cc(CCNc3ccnc(-c4cccc(NS(C)(=O)=O)c4)n3)c2c1 | 10 µM (active) | – |
| Cc1cnc(CNc2cc(-c3ccoc3)ncn2)cn1 | – | -24.6% (inactive) |
| CCNc1ncc2nc(-c3ccccc3)c(=O)n(Cc3cccs3)c2n1 | – | -10.5% (inactive) |
| CCS(=O)(=O)N1CCC(C(=O)NCCCN2CCCC2)CC1 | – | -1.56% (inactive) |
| CCN(C(=O)c1cnc(N2CCN(c3ncccn3)CC2)c2ccccc12)c1cccc(Cl)c1 | 0.251 µM (active) | – |
| O=C1[C@H]2[C@H]3[C@H](O)[C@H](O)C/C(=N/OC[C@@H](O)COCc4ccco4)[C@H]3CC[C@@H]2C(=O)N1C[C@@H]1CCCO1 | – | -12.6% [at 11.4 µM] (inactive) |
| CCOC(=O)C1C(=O)C=C(c2ccc(C)cc2)CC1c1ccco1 (stereo unspecified) | 3.98 µM (active) | – |
| CCOc1ccc2nc3cc(N=Nc4ccc(N)nc4N)ccc3c(N)c2c1 | – | -6.5% [at 11.4 µM] (inactive) |
| CCN(CC)c1ccc(C(=O)OCc2cc(=O)oc3cc(O)ccc23)cc1 | 0.355 µM (active) | – |
| C[C@@](O)(CNS(=O)(=O)c1ccccc1)c1ccccc1 | 1 µM (active) | – |
| COc1ccc(-c2ccc(/C=C3\C(=O)N(c4ccccc4)N=C3c3ccccc3)o2)c([N+](=O)[O-])c1 | 2.51 µM (active) | – |
| CCC1CCCCN1Cc1cc(OC)c(O)c([N+](=O)[O-])c1 (stereo unspecified) | – | -2.44% (inactive) |
| Cc1ccc2ccccc2c1CSc1nc(N)nc2c1ncn2CC(C)C | 3.98 µM (active) | – |
| COc1ccc(C(=O)NNC(=O)CSc2nnc(COc3ccc4ccccc4c3)n2C)cc1 | – | -23.2% (inactive) |
